# Results: PubChem BioAssay AID887 (National Center for Advancing Translational Sciences (NCATS), 2007)
# The campaign covered roughly 74,000 compounds. About 1,100 (1.5%) were called active. A call without a number means that no potency is given here. Not shown: some 5% with an inconclusive outcome. Calls come from the whole dose curve; as a rule, active = well fitted inhibition curve with a large enough effect; inconclusive = small, poorly fitted or top-dose-only effect; inactive = no such curve, though single readings can be large or run the other way. The sample as a whole holds a higher share of actives than the screen did.
# Target: Polyunsaturated fatty acid lipoxygenase ALOX15 (Homo sapiens) (UniProt P16050)
# Assay: qHTS Assay for Inhibitors of 15-hLO (15-human lipoxygenase); note: nearly all actives have a fitted effect of over 55% in size
# Conditions: purified 15hLO-1, xylenol orange hydroperoxide absorbance; series mostly up to 57.1 µM
# From the text: Assay Overview: NIH Molecular Libraries Screening Centers Network [MLSCN] NIH Chemical Genomics Center [NCGC] MLSCN Grant: MH081283-01A1 PI Name: Holman, T.R., University of California, Santa Cruz Human lipoxygenase 15hLO-1 is a member of the closely related lipoxygenase family of enzymes which catalyze the site-specific oxidation of arachidonic acid to various hormone precursor molecules and as such is a candidate for drug development in a variety of disease areas, such as cancer and inflammation. Inhibition of 15hLO-1 activity was screened by utilizing arachidonic acid as a substrate. The extent of hydroperoxide product formation was measured by a secondary chromogenic reaction in which xylenol orange (XO, Sigma-Aldrich, cat. number 39,818-7) reacts with the ferric ions produced from the reaction between the hydroperoxide and ferrous ions. The Fe(III)-XO complex is characterized with red-shifted absorbance at 560 nm. A purified preparation of human 15hLO-1 was supplied by Professor Ted Holman, University of California, Santa Cruz.
# Assay Protocol: Buffer: 25 mM Hepes pH 7.5, 0.01% Triton X-100. Reagents/Controls: Buffer in columns 3 and 4 as negative control (no enzyme). Substrate solution: 50 uM arachidonic acid (Sigma-Aldrich, St. Louis, MO) final concentration dispensed throughout the plate. Enzyme: 40 nM 15hLO-1 final concentration in columns 1, 2, 5-48. Column 1 is neutral (100% activity). Column 2 contained pin-transferred titration of NDGA (nordihidroguaiaretic acid, Sigma-Aldrich, N 5023, top concentration 10 mM in DMSO, then 1:2 dilution in duplicate). (Dilution factor: 23 nL into 4 uL.) Chromogenic detection reagent (divalent iron/xylenol orange, Fe-XO): 200 uM xylenol orange plus 300 uM ferrous ammonium sulfate prepared freshly in 50 mM sulfuric acid. Assay Steps: Three uL of enzyme were dispensed to 1536-well Greiner black clear bottom plates. Compounds and controls (23 nL) were transferred via Kalypsys PinTool. The plates were incubated for 15 min at room temperature, and then 1 uL of substrate solution was added to start the reaction. After room temperature incubation for 6 minutes, 4 uL of Fe-XO solution was added to each well followed by a short spin (1000 rpm, 15 sec) and the plates were then incubated for 30 min. The absorbance at 405 and 573 nm were measured using ViewLux (Perkin-Elmer) High-throughput CCD imager and absorbance protocol settings. The 573-to-405 absorbance ratio was used to compute reaction progress.
# Potency is the fitted concentration of half-maximal effect.
# Chain of Polyunsaturated fatty acid lipoxygenase ALOX15 (Homo sapiens) (P16050 whole entry, looked up): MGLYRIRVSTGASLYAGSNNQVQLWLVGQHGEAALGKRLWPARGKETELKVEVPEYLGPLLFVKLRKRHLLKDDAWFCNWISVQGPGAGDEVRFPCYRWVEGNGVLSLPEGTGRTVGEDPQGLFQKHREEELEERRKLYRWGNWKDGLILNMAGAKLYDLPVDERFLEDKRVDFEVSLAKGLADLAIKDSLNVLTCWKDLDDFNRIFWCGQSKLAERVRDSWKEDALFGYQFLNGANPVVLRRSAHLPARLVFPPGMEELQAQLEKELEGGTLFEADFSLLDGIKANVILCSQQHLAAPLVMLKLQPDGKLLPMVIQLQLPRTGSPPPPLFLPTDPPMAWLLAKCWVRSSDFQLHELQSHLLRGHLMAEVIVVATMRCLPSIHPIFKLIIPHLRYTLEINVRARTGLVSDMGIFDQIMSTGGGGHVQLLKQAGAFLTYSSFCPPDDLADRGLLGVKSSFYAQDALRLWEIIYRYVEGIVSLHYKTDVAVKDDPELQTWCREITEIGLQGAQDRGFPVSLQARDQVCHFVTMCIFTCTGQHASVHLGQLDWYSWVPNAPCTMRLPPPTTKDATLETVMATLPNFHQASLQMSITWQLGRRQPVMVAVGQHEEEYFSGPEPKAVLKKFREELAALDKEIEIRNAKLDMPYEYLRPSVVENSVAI
row,SMILES,Potency
1,CN1C2CC3CC1C(O3)C2O (stereo not given),inactive
2,CN(C)C1C(=O)C(C(N)=O)=C(O)[C@@]2(O)C(=O)C3=C(O)c4c(O)cccc4[C@@](C)(O)C3C[C@@H]12 (stereo not given in full),inactive
3,CC(=O)OC1C2CCC3C1(CC(O)[C@@]1(O)[C@@H](CC(O)C1(C)C)[C@]3(C)O)C[C@@]2(C)O (stereo not given in full),inactive
4,N#Cc1c(Cl)c(Cl)c(Cl)c(C#N)c1Cl,inactive
5,CC[C@@H]1CN2CC[C@@H]1C[C@H]2[C@H](O)c1ccnc2ccc(OC)cc12,inactive
6,CC(C)(Cc1c[nH]c2ccc(Cl)cc12)NCCOc1ccccc1OCC1CC1,12.6 µM (active)
7,CC1=CC(=O)C2=C(C)C[C@H](O)[C@H]3[C@H](C)C(=O)O[C@@H]3C12 (stereo not given in full),inactive
8,CNC(C)[C@@H](O)c1ccccc1 (stereo not given in full),inactive
9,C[C@@]12CCC3C(CC[C@@H]4CC(O)CC[C@@]34C)C1CCC2O (stereo not given in full),inactive
10,COC(=O)N(c1ccc(OC)cc1)P1(=S)OCCC(C)O1 (stereo not given),3.98 µM (active)
11,Clc1ccc(C(c2ccc(Cl)cc2)n2cc[n+](C[C@@H](OCc3ccc(Cl)cc3Cl)c3ccc(Cl)cc3Cl)c2)cc1,20 µM (active)
12,CCC(C)C(=O)O[C@@H]1C[C@@]2(C)C(c3ccoc3)OC(=O)CC23OC2(C)O[C@@]14[C@@]1(C)C(CC(=O)OC)C5(C)CC1(O)C(O)(C5OC(=O)C1(C)OC1C)C(OC(C)=O)[C@@]34O2 (stereo not given in full),inactive
13,COc1ccc2c3c1OC1CC(O)C=C[C@@]31CCN(C)C2 (stereo not given in full),inactive
14,CNCC[C@H](Oc1ccc(C(F)(F)F)cc1)c1ccccc1,inactive
15,CCN1C[C@]2(COC)C(O)C[C@H](OC)[C@@]34C5C[C@]6(O)C(OC)C(O)[C@](OC(C)=O)(C5C6OC(=O)c5ccccc5)C(C(OC)C23)C14 (stereo not given in full),inactive
